Test results as given in PubChem BioAssay (NCI).
“And” between values parts separate entries of the source, which are not always exact repeats. Identical values can stand only once. About 79,000 compounds went through this panel and 15% of them were active in at least one assay; those are over-represented in the sample as a whole. Some structures have more than one record in an assay (separate samples or runs), and their calls can disagree. The source made the active and inactive calls. Rule as the data show it: active = growth inhibition above about 70%; inactive = the rest.

What was measured:
[1] = NCI Yeast Anticancer Drug Screen. Data for the rad52 strain (AID 147);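 also: 0% = growth of vehicle-treated control cultures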; conditions: S. cerevisiae rad52 mutant growth inhibition, stronger effect = higher value
In short: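 Yeast strain carrying a DNA damage repair alteration was exposed to test compounds. Growth inhibition was measured relative to vehicle-treated controls.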

[2] = NCI Yeast Anticancer Drug Screen. Data for the wt1 strain (AID 149);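 also: 0% = growth of vehicle-treated wt1 cultures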; conditions: S. cerevisiae wt1 strain (SPY 50644) growth inhibition, stronger effect = higher value
In short: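 Measured: growth of wt1 yeast under compound versus vehicle treatment, reported as inhibition.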

[3] = NCI Yeast Anticancer Drug Screen. Data for the rad50EPP+ strain (AID 151);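 also: 0% = growth of vehicle-treated control cultures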; conditions: S. cerevisiae rad50 mutant strain, stronger effect = higher value
In short: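 Yeast strain carrying rad50 alteration (rad50EPP+) exposed to compounds; growth inhibition measured relative to vehicle-treated controls.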

[4] = NCI Yeast Anticancer Drug Screen. Data for the rad50 strain (AID 155);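 also: 0% = growth of vehicle-only cultures of the same strain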; conditions: S. cerevisiae rad50 strain growth inhibition, stronger effect = higher value
In short: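 Growth of the mutant yeast was measured after compound exposure and referenced to vehicle-treated cultures.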

[5] = NCI Yeast Anticancer Drug Screen. Data for the mec2-1 strain (AID 157); conditions: S. cerevisiae mec2-1 strain, stronger effect = higher value
In short: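 mec2-1 yeast strain, carrying an alteration in DNA damage repair or cell cycle control, was exposed to compounds; growth inhibition was measured relative to vehicle-treated controls.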

[6] = NCI Yeast Anticancer Drug Screen. Data for the rad14 strain (AID 159);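 also: 0% = growth of vehicle-treated control cultures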; conditions: S. cerevisiae rad14 strain growth inhibition, stronger effect = higher value
In short: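 Here, inhibition of yeast growth was measured after compound exposure, using a strain with a genetic defect in DNA damage repair and vehicle-treated cultures as the reference.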

[7] = NCI Yeast Anticancer Drug Screen. Data for the sgs1 mgt1 strain (AID 161);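 also: 0% = growth of cultures given vehicle only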; conditions: S. cerevisiae sgs1 mgt1 strain, stronger effect = higher value
In short: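 Yeast cells carrying a defined DNA-repair defect were exposed to test compounds. Growth inhibition was measured relative to vehicle-treated controls.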

[8] = NCI Yeast Anticancer Drug Screen. Data for the CLN2oe strain (AID 163);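 also: 0% = growth of vehicle-only control cultures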; conditions: S. cerevisiae CLN2oe strain, stronger effect = higher value
In short: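 Yeast cells carrying a defined cell-cycle control alteration were exposed to test compounds. Growth inhibition was scored against vehicle-treated control cultures.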

[9] = NCI Yeast Anticancer Drug Screen. Data for the cln2 rad14 strain (AID 165);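 also: 0% = growth equal to vehicle treated cultures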; conditions: S. cerevisiae cln2 rad14 strain, stronger effect = higher value
In short: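 Yeast carrying cln2 and rad14 alterations (cell cycle control and DNA damage repair) were exposed to compounds. Growth inhibition was measured against vehicle-treated controls.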

[10] = NCI Yeast Anticancer Drug Screen. Data for the bub3 strain (AID 167); conditions: S. cerevisiae bub3 mutant strain, stronger effect = higher value
In short: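 Whole-cell yeast assay. The mutant strain was incubated with compounds, and growth inhibition was determined by comparison with vehicle-treated cells.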

[11] = NCI Yeast Anticancer Drug Screen. Data for the wt2 strain (AID 169);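 also: 0% = growth of vehicle-treated yeast cultures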; conditions: S. cerevisiae wt2 strain growth inhibition, stronger effect = higher value
In short: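 Yeast cells were exposed to test compounds, and growth inhibition was measured relative to vehicle-treated controls.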

[12] = NCI Yeast Anticancer Drug Screen. Data for the mlh1 strain (AID 171);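 also: 0% = growth of vehicle-treated control cultures of the same strain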; conditions: S. cerevisiae mlh1 strain growth inhibition, stronger effect = higher value
In short: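 Yeast carrying a defined genetic alteration in DNA damage repair or cell cycle control were exposed to test compounds. Growth inhibition was measured relative to vehicle-treated controls.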

[13] = NCI Yeast Anticancer Drug Screen. Data for the sgs1 strain (AID 173);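 also: 0% = growth of vehicle-only control cultures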; conditions: S. cerevisiae sgs1 mutant, stronger effect = higher value
In short: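 Yeast mutant strains carrying defined defects in DNA damage repair or cell cycle control were exposed to test compounds. Growth inhibition was scored against vehicle-treated controls.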

[14] = NCI Yeast Anticancer Drug Screen. Data for the mlh1 rad18 strain (AID 175); conditions: S. cerevisiae mlh1 rad18 strain growth inhibition, stronger effect = higher value
In short: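 Growth inhibition of the yeast strain was measured after compound exposure and expressed relative to vehicle-treated controls. The strain carries defined defects in DNA damage repair.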

[15] = NCI Yeast Anticancer Drug Screen. Data for the rad18 strain (AID 177); conditions: S. cerevisiae rad18 mutant growth inhibition, stronger effect = higher value
In short: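 Yeast carrying a defined DNA damage repair alteration were exposed to compounds. Growth inhibition was expressed relative to vehicle-treated controls.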

[16] = at 5.0 µM (retest, dose inferred, filed as 0.5)
[17] = at 50.0 µM (retest, dose inferred, filed as 5.0)

Nc1ncnc2c1ncn2C1OC(CO)CC1O (stereo not drawn)
growth inhibition ([1]; at 1.2 µM): -20% (inactive) | growth inhibition ([1]; at 3.7 µM): -10% (inactive) | growth inhibition ([1]; at 11.0 µM): 24% (inactive) | growth inhibition ([1]; at 33.0 µM): 71% (active) | growth inhibition ([1]; at 100.0 µM): 91% (active) | growth inhibition ([2]; at 1.2 µM): -25% (inactive) | growth inhibition ([2]; at 3.7 µM): -10% (inactive) | growth inhibition ([2]; at 11.0 µM): -4% (inactive) | growth inhibition ([2]; at 33.0 µM): 54% (inactive) | growth inhibition ([2]; at 100.0 µM): 87% (active) | growth inhibition ([3]; at 1.2 µM): -16% (inactive) | growth inhibition ([3]; at 3.7 µM): -12% (inactive) | growth inhibition ([3]; at 11.0 µM): -10% (inactive) | growth inhibition ([3]; at 33.0 µM): -25% (inactive) | growth inhibition ([3]; at 100.0 µM): 0% (inactive) | growth inhibition ([4]; at 1.2 µM): -9% (inactive) | growth inhibition ([4]; at 3.7 µM): -3% (inactive) | growth inhibition [4, 16]: 63% (inactive) and 14% (inactive) | growth inhibition ([4]; at 11.0 µM): 30% (inactive) | growth inhibition ([4]; at 33.0 µM): 76% (active) | growth inhibition [4, 17]: 90% (active) | growth inhibition ([4]; at 50.0 µM): 87.8% (active) and 6.15% (inactive) and 79.6% (active) | growth inhibition ([4]; at 100.0 µM): 91% (active) | growth inhibition ([5]; at 1.2 µM): -7% (inactive) | growth inhibition ([5]; at 3.7 µM): -8% (inactive) | growth inhibition [5, 16]: 63% (inactive) and 17% (inactive) | growth inhibition ([5]; at 11.0 µM): 7% (inactive) | growth inhibition ([5]; at 33.0 µM): 72% (active) | growth inhibition [5, 17]: 92% (active) and 91% (active) | growth inhibition ([5]; at 50.0 µM): 88% (active) and -5.4% (inactive) and 76.5% (active) | growth inhibition ([5]; at 100.0 µM): 92% (active) | growth inhibition ([6]; at 1.2 µM): -15% (inactive) | growth inhibition ([6]; at 3.7 µM): -1% (inactive) | growth inhibition ([6]; at 11.0 µM): 27% (inactive) | growth inhibition ([6]; at 33.0 µM): 76% (active) | growth inhibition ([6]; at 100.0 µM): 94% (active) | growth inhibition [7, 16]: -20% (inactive) and 14% (inactive) | growth inhibition [7, 17]: 89% (active) and 90% (active) | growth inhibition ([7]; at 50.0 µM): 87.5% (active) and 2.25% (inactive) and 72.8% (active) | growth inhibition ([8]; at 1.2 µM): 17% (inactive) | growth inhibition ([8]; at 3.7 µM): 9% (inactive) | growth inhibition ([8]; at 11.0 µM): 27% (inactive) | growth inhibition ([8]; at 33.0 µM): 47% (inactive) | growth inhibition ([8]; at 100.0 µM): 85% (active) | growth inhibition [9, 16]: 10% (inactive) and 9% (inactive) | growth inhibition [9, 17]: 87% (active) and 68% (inactive) | growth inhibition ([9]; at 50.0 µM): 81.8% (active) and -27.8% (inactive) and 59.8% (inactive) | growth inhibition ([10]; at 1.2 µM): -6% (inactive) | growth inhibition ([10]; at 3.7 µM): -2% (inactive) | growth inhibition [10, 16]: 34% (inactive) and 22% (inactive) | growth inhibition ([10]; at 11.0 µM): 34% (inactive) | growth inhibition ([10]; at 33.0 µM): 77% (active) | growth inhibition [10, 17]: 92% (active) | growth inhibition ([10]; at 50.0 µM): 89.3% (active) and -3.15% (inactive) and 83% (active) | growth inhibition ([10]; at 100.0 µM): 92% (active) | growth inhibition ([11]; at 1.2 µM): -7% (inactive) | growth inhibition ([11]; at 3.7 µM): -3% (inactive) | growth inhibition ([11]; at 11.0 µM): 13% (inactive) | growth inhibition ([11]; at 33.0 µM): 66% (inactive) | growth inhibition ([11]; at 100.0 µM): 91% (active) | growth inhibition ([12]; at 1.2 µM): -22% (inactive) | growth inhibition ([12]; at 3.7 µM): -5% (inactive) | growth inhibition ([12]; at 11.0 µM): 15% (inactive) | growth inhibition ([12]; at 33.0 µM): 66% (inactive) | growth inhibition ([12]; at 100.0 µM): 91% (active) | growth inhibition ([13]; at 1.2 µM): -14% (inactive) | growth inhibition ([13]; at 3.7 µM): 2% (inactive) | growth inhibition ([13]; at 11.0 µM): 25% (inactive) | growth inhibition ([13]; at 33.0 µM): 72% (active) | growth inhibition ([13]; at 100.0 µM): 90% (active) | growth inhibition [14, 16]: 39% (inactive) and 11% (inactive) | growth inhibition [14, 17]: 91% (active) and 92% (active) | growth inhibition ([14]; at 50.0 µM): 89.5% (active) and 1.35% (inactive) and 82.9% (active) | growth inhibition ([15]; at 1.2 µM): 4% (inactive) | growth inhibition ([15]; at 3.7 µM): 4% (inactive) | growth inhibition ([15]; at 11.0 µM): 52% (inactive) | growth inhibition ([15]; at 33.0 µM): 82% (active) | growth inhibition ([15]; at 100.0 µM): 92% (active)
